# Test results reported in PubChem BioAssay (EPA / NIEHS).
# Inconclusive results are not listed. The source made the active and inactive calls. How the source made its calls, unless noted: active means hit-call score of the fitted dose curve at least 0.9, where 1 is the maximum; inactive means score below 0.9.
# Assays:
# [1] = CCTE_Shafer_MEA_dev_firing_rate_mean: CCTE's Neural Network Formation Assay for Mean Firing Rate, Shafer Lab (AID 2284031);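 further: curve fitted for loss of firing so AC50 reflects decreased mean firing rate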
# Procedure, shortened: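 Developing rat cortical networks on MEA plates undergo 12-day compound exposure. Firing frequency, averaged across active electrodes, is integrated as area under the curve over four recording days, referenced to DMSO.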
# [2] = CCTE_Shafer_MEA_dev_per_burst_spike_percent: CCTE's Neural Network Formation Assay for Percent of Spikes in a Burst, Shafer Lab (AID 2284032);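 further: fitted as a decrease in burst spike percentage below DMSO baseline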
# Procedure, shortened: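 Rat primary cortical neurons on 16-electrode MEA wells, dosed from plating day 0 for 12 days with renewal on DIV 5 and 9; spikes-in-bursts percentage averaged over bursting electrodes, collapsed as AUC across days 5, 7, 9, 12; loss direction versus DMSO.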
# [3] = CCTE_Shafer_MEA_dev_active_electrodes_number: CCTE's Neural Network Formation Assay for Number of Active Electrodes, Shafer Lab (AID 2284040; active means hit-call score of the fitted dose curve at least 0.9, where 1 is the maximum;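 further: potency for loss of active electrodes versus DMSO so lower counts are hits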)
# Procedure, shortened: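 Rat cortical primary cultures, 1.5 x 10^5 cells/well, PEI-coated MEA, laminin drop. Continuous exposure DIV 0–12; full media/compound change DIV 5, 9. Readout: electrodes with mean firing ≥5 spikes/min; AUC across days; loss vs DMSO.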
# [4] = CCTE_Shafer_MEA_dev_burst_rate: CCTE's Neural Network Formation Assay for Burst Rate, Shafer Lab (AID 2284042);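 further: potency for loss of burst rate below DMSO control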
# Procedure, shortened: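 Rat primary cortical cultures on PEI/laminin MEA; compound from plating, re-dosed at DIV 5, 9 media change. Single-electrode bursts/recording length, well mean of active electrodes; AUC over DIV 5–12 recordings; loss-of-signal vs DMSO.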
# [5] = CCTE_Shafer_MEA_dev_bursting_electrodes_number: CCTE's Neural Network Formation Assay for Number of Bursting Electrodes, Shafer Lab (AID 2284043; active means hit-call score of the fitted dose curve at least 0.9, where 1 is the maximum;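 further: potency is for loss of bursting electrodes relative to DMSO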)
# Procedure, shortened: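 Primary rat cortical neurons were cultured on PEI-coated 48-well MEA plates (16 electrodes/well) and exposed from plating through day 12, with compound renewed at feeds on DIV 5 and 9. Electrodes bursting ≥1 per 2 min were counted on DIV 5, 7, 9, 12; trapezoidal AUC taken.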
# [6] = CCTE_Shafer_MEA_dev_per_burst_interspike_interval: CCTE's Neural Network Formation Assay for Burst Interspike Interval, Shafer Lab (AID 2284044);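 further: mean spike spacing inside bursts as AUC over recordings on days 5 7 9 12; potency for a decrease of within-burst interspike interval below DMSO level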
# Procedure, shortened: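 Mean interspike interval within single-electrode bursts, averaged over bursting electrodes, from rat cortical cultures on MEA plates recorded on days 5, 7, 9 and 12. Continuous compound exposure from plating; trapezoidal AUC fitted downward relative to DMSO.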
# [7] = CCTE_Shafer_MEA_dev_interburst_interval_mean: CCTE's Neural Network Formation Assay for Mean Interburst Interval, Shafer Lab (AID 2284046);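 further: well-mean interburst interval of bursting electrodes as AUC over four recording days; curve fitted for decrease in interburst interval relative to DMSO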
# Procedure, shortened: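 Rat cortical neurons, 1.5 x 10^5 cells/well, 48-well MEA; compound from day 0 through DIV 12, media and treatment renewed DIV 5/9. Recordings DIV 5, 7, 9, 12; well-mean interburst interval → trapezoidal AUC, loss direction vs DMSO.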
# [8] = CCTE_Shafer_MEA_dev_network_spike_number: CCTE's Neural Network Formation Assay for Number of Network Spikes, Shafer Lab (AID 2284048);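 further: synchronized bursts across electrodes counted on days 5 7 9 12 and integrated as AUC; fit as a loss of signal meaning fewer network spikes than DMSO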
# Procedure, shortened: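 Primary rat cortical neurons were seeded at 1.5 x 10^5 cells/well on PEI-coated 16-electrode MEA wells with laminin, exposed from plating day 0, compound renewed at DIV 5 and 9. Network spikes were recorded on days 5, 7, 9, 12 and summarized as trapezoidal AUC versus DMSO.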
# [9] = CCTE_Shafer_MEA_dev_network_spike_peak: CCTE's Neural Network Formation Assay for Mean Number of Electrodes in Network Spike, Shafer Lab (AID 2284049);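 further: fitted for loss of signal meaning fewer electrodes in network spikes than DMSO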
# Procedure, shortened: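 Continuous 12-day exposure of rat cortical cultures, starting at plating, on MEA plates. Endpoint: electrodes participating in network-spike peaks, AUC across DIV 5–12, DMSO as negative control.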
# [10] = CCTE_Shafer_MEA_dev_spike_duration_mean: CCTE's Neural Network Formation Assay for Mean Spike Duration, Shafer Lab (AID 2284051);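 further: mean network spike duration pooled as area under curve over DIV 5 to 12 recordings; potency for a decrease in mean network spike duration versus DMSO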
# Procedure, shortened: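 Rat cortical primary cultures, 48-well MEA (16 electrodes/well); compound from plating, renewed DIV 5, 9. Network spike duration (AxIS adaptive detector) recorded DIV 5/7/9/12, combined as trapezoidal AUC; loss direction vs DMSO.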
# [11] = CCTE_Shafer_MEA_dev_network_spike_duration_std: CCTE's Neural Network Formation Assay for Standard Deviation of Network Spike Duration, Shafer Lab (AID 2284052);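 further: area under curve of spike duration SD across recording days 5 to 12; hits are decreases in network spike duration SD versus DMSO vehicle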
# Procedure, shortened: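 Rat cortical cultures, 1.5 x 10^5 cells/well, exposed continuously from plating to DIV 12 with media/compound renewal at DIV 5, 9. Spontaneous activity recorded DIV 5/7/9/12, AxIS adaptive spike detector; AUC across days; negative direction vs DMSO.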
# [12] = CCTE_Shafer_MEA_dev_per_network_spike_spike_number_mean: CCTE's Neural Network Formation Assay for Mean Number of Spikes in a Network Spike, Shafer Lab (AID 2284053);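 further: fitted as decrease in spikes per network spike relative to DMSO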
# Procedure, shortened: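 Rat cortical primary cultures on 48-well MEA; compound from day 0, re-dosed with full media change DIV 5, 9. Recorded DIV 5, 7, 9, 12; spikes in 0.05 s window at network-spike peak ÷ total network spikes; AUC; loss vs DMSO.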
# [13] = CCTE_Shafer_MEA_dev_LDH: CCTE's Lactate Dehydrogenase Assay for Cytotoxicity in the Neural Network Formation Assay, Shafer Lab (AID 2284068; active means hit-call score of the fitted dose curve at least 0.9, where 1 is the maximum;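 further: exposure for twelve days from plating with re-dosing on DIV 5 and 9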)
# Procedure, shortened: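 Rat cortical primary neurons, MEA culture; dosing day 0–12, full medium plus compound exchange DIV 5, 9. Read-out: LDH enzyme activity, spectrophotometric. DMSO = negative control/baseline; signal loss → cytotoxicity.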
# [14] = CCTE_Shafer_MEA_dev_AB: CCTE's Alamar Blue Assay for Cytotoxicity in the Neural Network Formation Assay, Shafer Lab (AID 2284083; active means hit-call score of the fitted dose curve at least 0.9, where 1 is the maximum;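 further: resazurin reduction fluorescence as viability of cultured neurons; twelve days of exposure from plating with re-dosing on DIV 5 and 9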)
# Procedure, shortened: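 Rat cortical primary cultures, 1.5 x 10^5 cells/well on MEA; continuous compound exposure over 12 days of network development, re-dosed with full medium change DIV 5 and 9. Alamar Blue fluorescence; loss of signal = cytotoxicity vs DMSO baseline.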
# [15] = CCTE_Shafer_MEA_dev_mutual_information_norm: CCTE's Neural Network Formation Assay for Mutual Information Normalization, Shafer Lab (AID 2284091);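 further: mutual information between electrodes summarised as area under curve across four recording days; potency is for a decrease in mutual information relative to DMSO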
# Procedure, shortened: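 Rat cortical cultures, 48-well MEA, continuous exposure DIV 0–12 with full media/compound change DIV 5 and 9. Readout: inter-electrode mutual information, AxIS adaptive spike detection; AUC across DIV 5/7/9/12 recordings; DMSO baseline, negative fitting direction.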
# [16] = CCTE_Shafer_MEA_dev_correlation_coefficient_mean: CCTE's Neural Network Formation Assay for Mean Correlation Coefficient, Shafer Lab (AID 2284093);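 further: well mean pairwise spike train correlation integrated as AUC over recording days 5 to 12; potency fitted for loss of correlation relative to DMSO vehicle wells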
# Procedure, shortened: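 Rat cortical cultures, 1.5 x 10^5 cells/well, dosed from day 0 for 12 days. Spontaneous spikes recorded DIV 5/7/9/12; electrode-pair correlation coefficients averaged, AUC taken. Fit in loss direction vs DMSO.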
# [17] = IUF_NPC1b_proliferation_BrdU_72hr: Leibniz Research Institute for Environmental Medicine (IUF) 72-hour Neural Progenitor Cell Bromodeoxyuridine (BrdU) Proliferation Assay (NPC1b) (AID 2284207)
# Procedure, shortened: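 hNPC spheres (primary, GW 16-19 fetal cortex), single sphere/well, EGF+FGF medium; 72 h compound, no renewal; BrdU pulse last 16 h; luminescent ELISA; activity vs DMSO baseline; growth-factor withdrawal as positive control.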
# [18] = IUF_NPC1_viability_72hr: Viability Assessment at 72 hours in the Leibniz Research Institute for Environmental Medicine (IUF) Neural Progenitor Cell Proliferation Assay (NPC1) (AID 2284209)
# Procedure, shortened: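 Each well receives one 0.3 mm progenitor sphere from fetal brain cortex; test chemical is added at plating and left three days. Viability comes from alamar blue fluorescence, multiplexed with LDH and BrdU readouts in the same well.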
# [19] = CCTE_Mundy_HCI_Cortical_Synap_Neur_Matur_NeuriteSpotCountPerNeuriteLength: CCTE's Synaptogenesis and Neurite Maturation Assay in rat cortical cells for Neurite Spot Count per Neurite Length, Mundy Lab (AID 2284210)
# Procedure, shortened: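 Rat primary cortical cultures, glia arrested with AraC at DIV 5, were dosed with media change at DIV 7 and fixed at DIV 12. Synaptophysin puncta per MAP2-labelled neurite length were quantified by high-content imaging versus DMSO.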
# [20] = CCTE_Mundy_HCI_Cortical_Synap_Neur_Matur_BPCount: CCTE's Synaptogenesis and Neurite Maturation Assay in rat cortical cells for Branch Point Count, Mundy Lab (AID 2284211)
# Procedure, shortened: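 Branch point number is quantified by automated imaging of fluorescently labelled neurites and synapses in rat primary cortical neurons exposed from DIV 7 to DIV 12. Activity is analysed relative to DMSO negative control.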
# [21] = CCTE_Mundy_HCI_Cortical_NOG_NeuriteCount: CCTE's Neurite Outgrowth Assay in rat cortical cells for Neurite Count, Mundy Lab (AID 2284212);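 further: cells fixed about two days after chemical exposure began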
# Procedure, shortened: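 Neurite number per cell from high-content imaging of betaIII-tubulin immunostaining, with Hoechst nuclear counterstain.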
# [22] = CCTE_Mundy_HCI_Cortical_NOG_NeuriteLength: CCTE's Neurite Outgrowth Assay in rat cortical cells for Neurite Length, Mundy Lab (AID 2284213);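 further: neurites imaged about 48 to 50 h after chemical exposure began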
# Procedure, shortened: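 Neurite length was read by high-content imaging of βIII-tubulin-labelled neurites in rat primary cortical cultures. Activity was fitted relative to DMSO.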
# [23] = CCTE_Mundy_HCI_Cortical_Synap_Neur_Matur_NeuriteLength: CCTE's Synaptogenesis and Neurite Maturation Assay in rat cortical cells for Neurite Length, Mundy Lab (AID 2284214)
# Procedure, shortened: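 Neurite length in rat primary cortical cultures is imaged after MAP2, synaptophysin and Hoechst staining. Dosing starts DIV 7, ending DIV 12; DMSO serves as negative control and baseline.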
structure (smiles),measurement,setting,value
O=[As]O,AC50,[1],2140 nM (active)
same,AC50,[2],1400 nM (active)
same,AC50,[3],1410 nM (active)
same,AC50,[4],2420 nM (active)
same,AC50,[5],1230 nM (active)
same,AC50,[6],2430 nM (active)
same,AC50,[7],1690 nM (active)
same,AC50,[8],1280 nM (active)
same,AC50,[9],1670 nM (active)
same,AC50,[10],1140 nM (active)
same,AC50,[11],1080 nM (active)
same,AC50,[12],1140 nM (active)
same,AC50,[13],1090 nM (active)
same,AC50,[14],1820 nM (active)
same,AC50,[15],1150 nM (active)
same,AC50,[16],996 nM (active)
same,AC50,[17],2030 nM (active)
same,AC50,[18],2960 nM (active)
same,outcome,[19],inactive
same,AC50,[20],5000 nM (active)
same,AC50,[21],3320 nM (active)
same,AC50,[22],2480 nM (active)
same,AC50,[23],6450 nM (active)
